According to the supplement of paper PMC11417369:
± gives the standard deviation of the averaged measurements. Over roughly 25,000 sequences, “ln(normalized median fluorescence intensity)” has its median near 8.9; the highest 2% begin near 10. The sample holds the highest values, similar sequences and a random draw of the others, so the mix is not that of the screen.

tested on: PfAP2-LT AP2 domain (GST-tagged); assay: gcPBM binding intensity (ln(normalized median fluorescence intensity)); higher = stronger DNA binding
How it was run: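 The binding buffer was 1× PBS containing 1% milk, 0.2 mg/ml BSA, 0.5% salmon testes DNA and 0.03% Triton X-100. In it, GST-tagged P. falciparum DNA-binding domains expressed in E. coli were applied for 1 h to an Agilent 4 × 180k array of primer-extended double-stranded 36-bp intergenic genomic probes plus negative controls. Binding intensity, read with Alexa488 anti-GST antibody and a 488 nm scan, is the highest Masliner-normalised natural-log median intensity across replicate spots of either probe orientation.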

Sequence | gcPBM binding intensity (ln)
TGTATGTCTTTATTTTGTACACAATATAAAAAATTA [XGTACX_site5441] | 8.51 ± 0.38
ATATTAGTCGAATGATGTACACACATACAAAACATT [XGTACX_site8613] | 9.28 ± 0.45
TTTAACGTTGAATATACACACATATATATATATATA [CACACA_site3698] | 9.55 ± 0.042
TATATACATATATGTACACACATTACAGATGTACAT [CACACA_site966] | 9.21 ± 0.38
AAGGATCACGCACAAACACACATATTTATATTTATA [CACACA_site6405] | 9.14 ± 0.45
TCAAAGCACACATACACACACATATAGATTTATATA [CACACA_site6272] | 9.73 ± 0.16
AAAAAAAAAAAACACACACACACATACCCATACATA [CACACA_site5575] | 9.98 ± 0.22
GTAGAGAAAAAAATGTGGACACAAAAAATAAAAAGG [XGTACX_site4058] | 8.96 ± 0.45
AAATCTTAATAAAGTTGTACATAATTATGTTTAATA [XGTACX_site3348] | 8.55 ± 0.49
ATAACAATTATTTGTCGACACACGTATATGTTATTT [CACACA_site1766] | 9.41 ± 0.38
TATATATATGGACACACACACATATATATATATTTT [CACACA_site5409] | 9.67 ± 0.23
TTATATGTATGAACAAGTACATGCTATAATTATAAA [XGTACX_site1399] | 8.57 ± 0.46
CACATATATACACATACACACACACCCATACACCCA [CACACA_site8505] | 10.1 ± 0.25
TGTACCTACAAAATATGATATATTTTTATAAATTGT [XGTACX_negctrl_site498] | 8.51 ± 0.47
TCTTTTTAACAAAAAAAAAAAAAAAAAAAAAAATTA [CACACA_negctrl_site1637] | 7.96 ± 0.43
AAAAGGAATTATAGGAAATAAATATATACAAATATA [TGCATGCA_negctrl_site528] | 8.69 ± 0.58
TATAAATAAAAACACACACACATATATATATATATA [CACACA_site2319] | 9.88 ± 0.12
ATAATATAATAATACACACTCATTATATATATAAAG [CACACA_site3956] | 8.82 ± 0.43
TATATAATTATAAGAACACACATATATATATATATA [CACACA_site2472] | 9.6 ± 0.16
TATACATATACATATACACACACACCCATAAATAAA [CACACA_site8372] | 9.8 ± 0.22
ATATTCTGATTTTAGATGCACTTCGTTAACAAAATA [GTGCAC_site9958] | 8.49 ± 0.35
CAATAATATATATATTGTACATTTTTTTTTATTATT [XGTACX_site3149] | 8.7 ± 0.38

Sequence | gcPBM binding intensity (ln)
TATTGTTTTAAAGAGACATGCAATATATATTATTCC [TGCATGCA_site752] | 8.51 ± 0.42
AATTAACAAAGACACACACACACACGCACAAAAAAA [CACACA_site6388] | 10.2
AGGCACACAAACATATGTACACATATATATATATAT [XGTACX_site4723] | 10.21 ± 0.078
TTTTTGTAATATTATGATGTCATATATATATATATA [XGTACX_negctrl_site618] | 9.035 ± 0.078
AAATAAATGAAACACACACACACAAAAAAAAAAAAC [CACACA_site2625] | 10.2 ± 0.28
TAAACAGACATATAAACACACATATAAACCGACATA [CACACA_site2478] | 9.4 ± 0.48
TTAATTTTTTTTTAAACACACATTTTTTTATTTAAG [CACACA_site2738] | 8.42 ± 0.54
CATATACATAAACACACACACACATAAATAAATATA [CACACA_site4864] | 10 ± 0.13
TGTTATTCTGCATATACACACAAATAACAATTTAAA [CACACA_site6943] | 8.67 ± 0.38
ATAAAGATAATATATGCACACATATAAATATATAAA [CACACA_site9153] | 9.09 ± 0.43
TATATATATATATAAACACACATAAATATAAATATA [CACACA_site1121] | 9.01 ± 0.32
AAAAAAAAAAAAAAAACACACATTTGAAGAAAAAAA [CACACA_site7389] | 8.58 ± 0.51
TATATAAATAGATACACACATACATACATACATACA [CACACA_site260] | 9.61 ± 0.37
CACATACCCATACAAACACACATTATATATATATAT [CACACA_site4965] | 9.56 ± 0.33
TTCTATTTTAATATCTGTACATAATAAAGATCCATT [XGTACX_site1142] | 8.46 ± 0.49
TATGCACCCAGACACACACACACAACTAAAAAATAA [CACACA_site2567] | 9.8 ± 0.35
AATGTGCAAACAAACTGTACTTTTTTTTTTTTTTTT [XGTACX_site928] | 8.86 ± 0.26
AGTAGTCTGGAGAAAAGTACATAGTATCTGGTAACC [XGTACX_site2024] | 8.81 ± 0.58
AAATTATAATATAATACACACATAAAAAAAAAATCA [CACACA_site3634] | 9 ± 0.44
GTTTATATTAAACAAACACACACATATATATATATA [CACACA_site8749] | 9.57 ± 0.18
ATATTATTTTATTTTTGTACAGATATCTTTAAAAAA [XGTACX_site3734] | 8.42 ± 0.37
AAAGAAAGAAAGAATACACACACACCGATATATATA [CACACA_site9246] | 9.77 ± 0.31

Sequence | gcPBM binding intensity (ln)
TGAAAATATTTTATATGTACATATATTATCAATACA [XGTACX_site92] | 8.64 ± 0.38
CATAAATTAAAACACACACACACAAAAAAAAAAAAA [CACACA_site2262] | 9.84 ± 0.33
AAAAAAAAGAAAAACACACACATATATATATATAAT [CACACA_site4707] | 9.53 ± 0.42
AAAAAAAACAGACACACACACATACAAAATATATAT [CACACA_site1449] | 9.79 ± 0.3
ATGAGTTACATGGGAAAAATATATATATATATATAT [CACACA_negctrl_site579] | 9.8 ± 0.23
AAAAAAAAAAAACATACACACATACATACCTATATA [CACACA_site6575] | 9.33 ± 0.3
ATTATTTTATTATAGTGTACTTTTTTAATCAAAGGA [XGTACX_site8921] | 8.44 ± 0.4
TTATAATATTCATAAGGTACAGTTTATATATGTTAT [XGTACX_site8442] | 8.68 ± 0.4
TTAGGTTATAAATACACACACAAAAGAAAAAAAAAA [CACACA_site5625] | 9.23 ± 0.55
TAATTATGCGGACACACACACACACCCAACTAAAAA [CACACA_site5427] | 9.9 ± 0.26
TGTACCTTATTAATATATTTAACTCGCCTTATATAC [XGTACX_negctrl_site289] | 8.96 ± 0.36
AAAAAAAATAGACACACACACATACACATAAATATA [CACACA_site7742] | 9.82 ± 0.38
TACACAAGCAGACACACACACATATAGATTTATATA [CACACA_site6715] | 9.65 ± 0.35
TAGAATAATCCTTACACACACACACCCACGAATAAA [CACACA_site483] | 10.1 ± 0.2
ATATTATTTTAAAGTACACACATATATTAATATATA [CACACA_site2315] | 8.76 ± 0.38
CACACCCACAGACACACACACACATATATAATATAT [CACACA_site594] | 10.2 ± 0.54
TTTAGAGAAGTCAAGTGTACATATAAAATAATTCAC [XGTACX_site4997] | 8.65 ± 0.35
ATTTTTATTTTATATACACACAATAATAATATAATA [CACACA_site4015] | 8.62 ± 0.36
CACATACACCCATACACACACATATATATTAAGATA [CACACA_site4459] | 9.57 ± 0.38
ATATATATATAAATATAAATATATATATATATATAT [CACACA_negctrl_site1685] | 9.02 ± 0.23
TAACAAAAAGCACTTAGTACATATATATATATATAT [XGTACX_site1099] | 9.88 ± 0.44
AATGATCATATATACACACACACAAAAAAAAAAAAA [CACACA_site4009] | 9.6 ± 0.45

Sequence | gcPBM binding intensity (ln)
ATTAAATCCGCACGCACACACACATATTAATAAAAA [CACACA_site3992] | 9.71 ± 0.33
AAATATTATGTGGCAAGTACATAAAGAAAATGCTTA [XGTACX_site3356] | 8.89 ± 0.56
TGTGAATATATCTTTAAAAAGGATAAATAATAATTT [CACACA_negctrl_site507] | 8.47 ± 0.52
TAGAAGCAGAAACACACACACATACATACACATACA [CACACA_site1467] | 9.87 ± 0.35
AACATATAAAAATGTGCACACACACCCATATATATA [CACACA_site1525] | 9.79 ± 0.3
ATGCAACTATATATATATATTATATGTATGAATAAT [XGTACX_negctrl_site434] | 8.97 ± 0.28
AATAAAGGAGCCTATGAACACACACCGGTACATATA [CACACA_site9352] | 9.33 ± 0.51
TATACATACATACATACACACACACCGATATATACA [CACACA_site8184] | 9.89 ± 0.11
CATACAGACATACATACACACATACATACAGACATA [CACACA_site6996] | 9.56 ± 0.35
CAAACATTTTAATGTACACACACCCACAGACAAACA [CACACA_site5522] | 9.57 ± 0.13
AAAAAAAAAAAACACACACACACACCCAAATATATA [CACACA_site150] | 10.22 ± 0.028
CATACACCCATACATACACACATACATATATATATA [CACACA_site8591] | 9.62 ± 0.15
CACCATGATACATACACACAGACATATACGCATTCA [CACACA_site1008] | 9.46 ± 0.18
TTAATGTAGAGAAAATGTACATTTTATTAAAACAAT [XGTACX_site6376] | 8.76 ± 0.47
TTTATATAAATCAAATGTACATATTCCAAATATATA [XGTACX_site8515] | 8.45 ± 0.34
TACACAAGAAAATTCACACACACACCCATATATATA [CACACA_site3879] | 10.12 ± 0.092
TTAGTTATTAAAAAAAGTACATAAGTAGATATCATC [XGTACX_site8712] | 8.7 ± 0.45
AAAAAAATTAAACACACACACACATATATATATATA [CACACA_site4718] | 10.1 ± 0.27
TTGGCATACAGACACACACACACACCCCCACATATA [CACACA_site590] | 10.09 ± 0.085
GAAAAGCATAGATGCACACATATATATATATATATA [CACACA_site2169] | 10.18 ± 0.014
ACAGAAAAAAGACACACACACATAATATACATACAT [CACACA_site6991] | 10.1 ± 0.42
